Drawing on PubChem BioAssay (EPA / NIEHS), this text covers outcome and AC50 for 37 molecules.

SMILES strings stand for the structures. Several values for one entry are separate records, joined by “and”; a condition that tells them apart may be missing. Identical values can stand only once. Where a structure was tested more than once in an assay, its records may differ in their call. Activity calls are given as the source filed them. The calls were made as follows: active = hit-call score of the fitted dose curve at least 0.9, where 1 is the maximum; inactive = score below 0.9.

This assay can be described thus: ATG_TGFb_CIS: Attagene CIS-FACTORIAL HepG2 Assay for human Transforming Growth Factor (TGF) (AID 2282967). To be noted: HepG2 Attagene CIS TGFb reporter, mRNA transcription; actives raise or lower the signal. As for the experimental part:
ATG_CIS is a cell-based, multiplexed-readout assay that uses HepG2, a human liver cell line, with measurements taken at 24 hours after chemical dosing in a 24-well plate.ATG_TGFb_CIS is one of 52 assay component(s) measured or calculated from the ATG_CIS assay. It is designed to make measurements of mRNA induction, a form of inducible reporter, as detected with fluorescence intensity signals by Reverse transcription polymerase chain reaction (RT-PCR) and Capillary electrophoresis technology.Data from the assay component ATG_TGFb_CIS was analyzed into 1 assay endpoint. This assay endpoint, ATG_TGFb_CIS, was analyzed with bidirectional fitting relative to DMSO as the negative control and baseline of activity. Using a type of inducible reporter, measures of mRNA for gain or loss-of-signal activity can be used to understand the reporter gene at the transcription factor-level as they relate to the gene TGFB1. Furthermore, this assay endpoint can be referred to as a primary readout, because this assay has produced multiple assay endpoints where this one serves a reporter gene function. To generalize the intended target to other relatable targets, this assay endpoint is annotated to the growth factor intended target family, where the subfamily is transforming growth factor beta.
Human liver HepG2 cells are transiently transfected with multiple reporter transcription units (MRTUs) in 6-well plates using FuGene 6 reagent (Roche; 3 ml FuGene/1 mg DNA). The MRTU constructs are regulated by a cis-regulating element (promoter). […] A major difference between the CIS and TRANS system is that in CIS activities of endogenous TFs are measured, whereas the TRANS assay evaluates changes in activities of exogenous, chimeric NR-Gal4 proteins. […] At the end of 24 hour incubation, total RNA was isolated using TriZol reagent (Invitrogen). The isolated RNA is then reverse-transcribed using oligo(dT) primer and Mo-MLV reverse transcriptase (Invitrogen) with DNAse I (Ambion) treatment for 30 min. The one-tenth of the produced cDNA was amplified by PCR using Taq DNA polymerase (Invitrogen) and two reporter sequence-specific primers. The PCR products were fluorescently labeled by primer extension with 6-arboxyfluorescein (6-FAM) 5'-labeled reporter sequence-specific primer (2 min at 95 C, 20 s at 68 C and 10 min at 72 C) and these products were digested with 5U of HpaI (New England Biolabs) for 2h at 37 C. The fragments were purified using Qiaquick PCR columns (Qiagen), analyzed on an ABI 3130xL genetic analyzer (Applied Biosystems) with peak positions identified by using a set of X-rhodamine (ROX)-labeled MapMarker1000 molecular weight standards (BioVentures). The raw capillary electrophoresis data was processed using Attagraph software (Attagene).
With `CC(C)(C)c1ccc(O)c(C(C)(C)C)c1`, the call was inactive.

For the molecule `ClC1=C(Cl)C(Cl)(Cl)C(Cl)=C1Cl`, the call was inactive.

Turning to `O=C(O)Cc1cc(I)c(Oc2cc(I)c(O)c(I)c2)c(I)c1`, the call was inactive.

With `CCCCCCCCCCCCCCCS(=O)(=O)Oc1ccccc1`, the outcome was inactive.

Turning to `CCCCCCCCOC(=O)CCCCCCCCC(=O)OCCCCCCCC`, the call was inactive.

As for `OCCC(F)(F)C(F)(F)C(F)(F)C(F)(F)C(F)(F)C(F)(F)F`, the AC50 is 157 µM (active) and the molecule was called inactive.

With `CC(=O)CC(C)(C)O`, the molecule was called inactive.

In the case of `COC(=O)CCCCC(=O)OC`, the call was inactive.

Turning to `CCCCCCCC(=O)O`, the molecule was classed as inactive.

For `CCCCCCCCCCCCN1CCCC1=O`, the molecule was classed as inactive.

As to `CCC(C)(C)C1CCC(O)CC1` (stereo not given), the call was inactive.

As for `CC(C)(C)CC(C)(C)c1ccc(O)c(-n2nc3ccccc3n2)c1`, the molecule was called inactive.

Consider `OCCC(F)(F)C(F)(F)C(F)(F)C(F)(F)C(F)(F)C(F)(F)C(F)(F)C(F)(F)F`, for which the outcome was inactive.

Consider `CC[C@H](c1ccc(O)cc1)[C@@H](CC)c1ccc(O)cc1`, for which the result was inactive.

In the case of `O=C1OC2(c3ccccc31)c1cc(Br)c(O)c(Br)c1Oc1c2cc(Br)c(O)c1Br`, the call was inactive.

For `CCC(=C(c1ccc(O)cc1)c1ccc(OCCN(C)C)cc1)c1ccccc1`, the outcome was inactive.

In the case of `CC(C)(C)c1cccc(C(C)(C)C)c1O`, the result was inactive.

`COc1ccc([N+](=O)[O-])cc1N`: the call was inactive.

Regarding `CC1=C(/C=C/C(C)=C/C=C/C(C)=C/C(=O)O)C(C)(C)CCC1`, the result was inactive.

`NC(=O)N1C(=O)C(C(=O)c2cc(Cl)cs2)c2cc(F)c(Cl)cc21` (stereo not given): the result was inactive.

Consider `CCc1ccc(CCOc2ccc(CC3SC(=O)NC3=O)cc2)nc1` (stereo not given), for which the molecule was classed as inactive.

Turning to `CCCCC[C@H](O)CC(=O)CCc1ccc(O)c(OC)c1`, the molecule was classed as inactive.

Regarding `c1ccc2c(c1)ccc1ccccc12`, the result was inactive.

Turning to `N#C[C@@H]1CC(F)(F)CN1C(=O)CNC1CC2CCC(C1)N2c1ncccn1` (stereo not given in full), the molecule was classed as inactive.

Consider `O=C(OCCOCCOC(=O)c1ccccc1)c1ccccc1`, for which the call was inactive.

As for `c1ccc2c(c1)Cc1ccccc1-2`, the molecule was classed as inactive.

On to `Oc1cc2ccccc2c2ccccc12`, for which the outcome was inactive.

Turning to `CC(=O)NC1(c2cccc(F)c2)CCN(CC[C@@]2(c3ccc(Cl)c(Cl)c3)CN(c3ccccc3)C(=O)CO2)CC1`, the call was inactive.

Consider `CCN(CC)CCNc1ccc(CNC=O)c2sc3ccc(OC)cc3c(=O)c12`, for which the molecule was classed as inactive.

Take `CCCCCCC(=O)O`: the molecule was classed as inactive.

Turning to `CC#C[C@]1(O)CC[C@H]2[C@@H]3CCC4=CC(=O)CCC4=C3[C@@H](c3ccc(N(C)C)cc3)C[C@@]21C`, the outcome was inactive; the concentration at half-maximal activity (AC50) was 8.06 µM (active) and 26.5 µM (active).

With `NC(=O)N(O)[C@@H]1C=C[C@H](Oc2cccc(Oc3ccc(F)cc3)c2)C1`, the molecule was called inactive.

Consider `O=C(O)c1ccccc1C(c1ccc(O)cc1)c1ccc(O)cc1`, for which the outcome was inactive.

As for `C[C@@H]1C[C@H]2[C@@H]3CCC4=CC(=O)C=C[C@]4(C)[C@@]3(F)[C@@H](O)C[C@]2(C)[C@@]1(O)C(=O)COP(=O)(O)O`, the molecule was called inactive and the AC50 was 0.473 µM (active).

With `COCC(C)O` (stereo not given), the molecule was classed as inactive.

As to `CC(C)CCCCCCOC(=O)CCCCC(=O)OCCCCCCC(C)C`, the result was inactive.

Regarding `CCCCCCCCCCCCCC[N+](C)(C)C`, the molecule was called inactive.
